Data taken from ChEMBL document CHEMBL1961873, “Compounds: GSK PKIS; Assays: Nanosyn kinase panel” (2012).
Where “and” joins values, the source holds several entries; their conditions need not be identical. Equal entries are not always repeated.

How the values were obtained:
[1] = biological target: Death-associated protein kinase 1 (Homo sapiens) (UniProt P53355); conditions: at 1 µM;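 further: each value is a mean inhibition figure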
[2] = biological target: T1, Serine/threonine-protein kinase DCLK2 (Homo sapiens) (UniProt Q8N568); conditions: at 0.1 µM
T1 sequence (whole entry): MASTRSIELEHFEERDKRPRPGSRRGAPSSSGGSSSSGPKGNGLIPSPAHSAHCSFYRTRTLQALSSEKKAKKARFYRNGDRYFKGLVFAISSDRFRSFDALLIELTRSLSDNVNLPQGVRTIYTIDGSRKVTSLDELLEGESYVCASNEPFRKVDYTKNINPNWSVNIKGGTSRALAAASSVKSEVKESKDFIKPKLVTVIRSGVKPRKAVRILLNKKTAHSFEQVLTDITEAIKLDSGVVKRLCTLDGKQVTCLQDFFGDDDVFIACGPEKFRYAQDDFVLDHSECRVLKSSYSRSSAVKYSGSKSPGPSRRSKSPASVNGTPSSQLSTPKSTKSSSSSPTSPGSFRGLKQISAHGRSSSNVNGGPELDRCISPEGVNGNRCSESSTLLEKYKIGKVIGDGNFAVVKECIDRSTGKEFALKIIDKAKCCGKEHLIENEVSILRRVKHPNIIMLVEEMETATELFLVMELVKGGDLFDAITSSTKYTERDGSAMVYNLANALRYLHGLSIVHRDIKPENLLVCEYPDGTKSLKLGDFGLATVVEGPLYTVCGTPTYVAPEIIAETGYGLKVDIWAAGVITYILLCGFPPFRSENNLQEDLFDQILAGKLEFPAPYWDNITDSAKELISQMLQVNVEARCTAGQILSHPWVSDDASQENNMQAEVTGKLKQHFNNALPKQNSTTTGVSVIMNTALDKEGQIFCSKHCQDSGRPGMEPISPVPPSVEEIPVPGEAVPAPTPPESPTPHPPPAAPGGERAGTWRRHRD

[3] = biological target: T1, Serine/threonine-protein kinase DCLK2 (Homo sapiens); conditions: at 1 µM
[4] = biological target: MAP kinase-activated protein kinase 2 (Homo sapiens) (UniProt P49137); conditions: at 0.1 µM
MAP kinase-activated protein kinase 2 (Homo sapiens), sequence (P49137 whole entry, looked up): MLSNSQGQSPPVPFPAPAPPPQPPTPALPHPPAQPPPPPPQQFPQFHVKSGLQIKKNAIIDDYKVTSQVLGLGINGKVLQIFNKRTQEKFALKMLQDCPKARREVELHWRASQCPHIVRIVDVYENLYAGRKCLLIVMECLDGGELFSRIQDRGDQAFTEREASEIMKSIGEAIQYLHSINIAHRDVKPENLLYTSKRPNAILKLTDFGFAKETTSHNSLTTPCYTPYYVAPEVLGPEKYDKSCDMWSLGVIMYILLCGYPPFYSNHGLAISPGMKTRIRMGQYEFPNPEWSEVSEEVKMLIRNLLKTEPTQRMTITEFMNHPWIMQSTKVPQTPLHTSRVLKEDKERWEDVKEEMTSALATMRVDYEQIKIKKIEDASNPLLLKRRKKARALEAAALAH

[5] = biological target: MAP kinase-activated protein kinase 2 (Homo sapiens) (UniProt P49137); conditions: at 1 µM
[6] = biological target: MAP kinase-activated protein kinase 3 (Homo sapiens) (UniProt Q16644); conditions: at 0.1 µM
MAP kinase-activated protein kinase 3 (Homo sapiens), sequence (Q16644 whole entry, looked up): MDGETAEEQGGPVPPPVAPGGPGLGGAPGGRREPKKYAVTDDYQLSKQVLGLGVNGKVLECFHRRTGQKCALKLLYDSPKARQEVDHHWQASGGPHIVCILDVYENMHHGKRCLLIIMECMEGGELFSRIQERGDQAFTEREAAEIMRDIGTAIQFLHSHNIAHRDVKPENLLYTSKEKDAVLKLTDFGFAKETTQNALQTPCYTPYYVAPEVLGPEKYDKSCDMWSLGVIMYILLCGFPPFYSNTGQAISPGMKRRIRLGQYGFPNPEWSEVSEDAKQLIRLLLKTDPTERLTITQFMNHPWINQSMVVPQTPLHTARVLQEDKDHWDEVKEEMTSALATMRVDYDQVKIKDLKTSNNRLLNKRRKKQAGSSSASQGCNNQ

[7] = biological target: MAP kinase-activated protein kinase 3 (Homo sapiens) (UniProt Q16644); conditions: at 1 µM
[8] = biological target: Serine/threonine-protein kinase MARK1 (Homo sapiens) (UniProt Q9P0L2); conditions: at 0.1 µM
Serine/threonine-protein kinase MARK1 (Homo sapiens), sequence (Q9P0L2 whole entry, looked up): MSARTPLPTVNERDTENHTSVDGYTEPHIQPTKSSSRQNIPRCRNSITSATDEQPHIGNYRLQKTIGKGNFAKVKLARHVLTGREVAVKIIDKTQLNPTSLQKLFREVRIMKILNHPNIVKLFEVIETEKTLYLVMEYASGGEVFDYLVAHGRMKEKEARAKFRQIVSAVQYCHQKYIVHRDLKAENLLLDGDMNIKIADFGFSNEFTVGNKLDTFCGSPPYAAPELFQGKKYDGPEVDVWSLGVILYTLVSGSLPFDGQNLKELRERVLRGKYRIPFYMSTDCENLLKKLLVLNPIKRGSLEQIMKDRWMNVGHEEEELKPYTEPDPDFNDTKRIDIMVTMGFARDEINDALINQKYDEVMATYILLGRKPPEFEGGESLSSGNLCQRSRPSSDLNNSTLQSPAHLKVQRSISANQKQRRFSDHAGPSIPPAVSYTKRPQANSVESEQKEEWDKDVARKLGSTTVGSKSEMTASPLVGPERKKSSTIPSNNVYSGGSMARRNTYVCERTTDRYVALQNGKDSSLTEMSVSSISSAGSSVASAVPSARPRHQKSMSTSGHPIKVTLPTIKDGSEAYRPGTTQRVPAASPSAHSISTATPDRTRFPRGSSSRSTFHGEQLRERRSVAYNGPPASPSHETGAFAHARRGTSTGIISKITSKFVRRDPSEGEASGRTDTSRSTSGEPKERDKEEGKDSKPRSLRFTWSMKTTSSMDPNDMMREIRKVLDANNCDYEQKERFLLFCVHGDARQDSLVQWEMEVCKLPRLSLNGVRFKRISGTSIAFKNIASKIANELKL

[9] = biological target: Serine/threonine-protein kinase MARK1 (Homo sapiens) (UniProt Q9P0L2); conditions: at 1 µM
[10] = biological target: MAP/microtubule affinity-regulating kinase 3 (Homo sapiens) (UniProt P27448); conditions: at 0.1 µM
MAP/microtubule affinity-regulating kinase 3 (Homo sapiens), sequence (P27448 whole entry, looked up): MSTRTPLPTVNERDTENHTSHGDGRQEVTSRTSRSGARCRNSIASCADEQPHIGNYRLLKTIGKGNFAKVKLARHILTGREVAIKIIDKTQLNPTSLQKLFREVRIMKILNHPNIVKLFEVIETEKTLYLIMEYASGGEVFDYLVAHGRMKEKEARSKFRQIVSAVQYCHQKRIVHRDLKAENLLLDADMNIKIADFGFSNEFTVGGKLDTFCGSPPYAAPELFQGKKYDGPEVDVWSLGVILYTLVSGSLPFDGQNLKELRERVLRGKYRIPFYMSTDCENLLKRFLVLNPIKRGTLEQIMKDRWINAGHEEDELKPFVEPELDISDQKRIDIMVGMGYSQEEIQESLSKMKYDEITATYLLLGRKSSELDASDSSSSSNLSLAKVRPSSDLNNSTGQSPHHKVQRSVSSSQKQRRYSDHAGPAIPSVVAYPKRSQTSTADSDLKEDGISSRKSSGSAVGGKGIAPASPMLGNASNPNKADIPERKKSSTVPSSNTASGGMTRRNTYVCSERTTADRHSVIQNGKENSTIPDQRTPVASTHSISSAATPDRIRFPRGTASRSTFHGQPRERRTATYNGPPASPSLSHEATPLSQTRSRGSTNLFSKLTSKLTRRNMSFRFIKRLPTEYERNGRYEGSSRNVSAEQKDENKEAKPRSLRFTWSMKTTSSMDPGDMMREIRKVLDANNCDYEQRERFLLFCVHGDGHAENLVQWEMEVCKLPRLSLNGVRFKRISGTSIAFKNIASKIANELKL

[11] = biological target: MAP/microtubule affinity-regulating kinase 3 (Homo sapiens) (UniProt P27448); conditions: at 1 µM
[12] = biological target: T2, MAP/microtubule affinity-regulating kinase 4 (Homo sapiens) (UniProt Q96L34); conditions: at 0.1 µM
T2 sequence (whole entry): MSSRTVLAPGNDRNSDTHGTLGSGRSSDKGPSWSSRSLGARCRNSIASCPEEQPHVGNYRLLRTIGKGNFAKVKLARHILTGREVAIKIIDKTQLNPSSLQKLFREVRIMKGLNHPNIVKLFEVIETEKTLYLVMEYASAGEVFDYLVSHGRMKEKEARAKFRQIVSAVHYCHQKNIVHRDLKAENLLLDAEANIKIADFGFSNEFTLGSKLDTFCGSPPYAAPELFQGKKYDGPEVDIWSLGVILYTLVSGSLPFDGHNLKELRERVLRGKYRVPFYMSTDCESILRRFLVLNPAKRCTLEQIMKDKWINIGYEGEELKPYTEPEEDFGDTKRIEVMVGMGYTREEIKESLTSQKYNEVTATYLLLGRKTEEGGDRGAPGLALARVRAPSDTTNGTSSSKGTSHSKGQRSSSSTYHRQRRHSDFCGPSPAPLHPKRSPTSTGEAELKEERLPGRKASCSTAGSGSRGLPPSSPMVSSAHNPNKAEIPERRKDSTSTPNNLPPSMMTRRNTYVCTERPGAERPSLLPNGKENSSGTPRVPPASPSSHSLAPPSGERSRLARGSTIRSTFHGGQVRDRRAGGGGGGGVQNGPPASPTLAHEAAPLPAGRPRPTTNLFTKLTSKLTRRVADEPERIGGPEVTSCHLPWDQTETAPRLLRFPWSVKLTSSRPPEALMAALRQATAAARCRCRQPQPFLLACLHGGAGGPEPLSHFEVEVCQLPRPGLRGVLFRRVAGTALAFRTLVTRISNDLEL

[13] = biological target: T2, MAP/microtubule affinity-regulating kinase 4 (Homo sapiens); conditions: at 1 µM
[14] = biological target: Maternal embryonic leucine zipper kinase (Homo sapiens) (UniProt Q14680); conditions: at 0.1 µM
Maternal embryonic leucine zipper kinase (Homo sapiens), sequence (Q14680 whole entry, looked up): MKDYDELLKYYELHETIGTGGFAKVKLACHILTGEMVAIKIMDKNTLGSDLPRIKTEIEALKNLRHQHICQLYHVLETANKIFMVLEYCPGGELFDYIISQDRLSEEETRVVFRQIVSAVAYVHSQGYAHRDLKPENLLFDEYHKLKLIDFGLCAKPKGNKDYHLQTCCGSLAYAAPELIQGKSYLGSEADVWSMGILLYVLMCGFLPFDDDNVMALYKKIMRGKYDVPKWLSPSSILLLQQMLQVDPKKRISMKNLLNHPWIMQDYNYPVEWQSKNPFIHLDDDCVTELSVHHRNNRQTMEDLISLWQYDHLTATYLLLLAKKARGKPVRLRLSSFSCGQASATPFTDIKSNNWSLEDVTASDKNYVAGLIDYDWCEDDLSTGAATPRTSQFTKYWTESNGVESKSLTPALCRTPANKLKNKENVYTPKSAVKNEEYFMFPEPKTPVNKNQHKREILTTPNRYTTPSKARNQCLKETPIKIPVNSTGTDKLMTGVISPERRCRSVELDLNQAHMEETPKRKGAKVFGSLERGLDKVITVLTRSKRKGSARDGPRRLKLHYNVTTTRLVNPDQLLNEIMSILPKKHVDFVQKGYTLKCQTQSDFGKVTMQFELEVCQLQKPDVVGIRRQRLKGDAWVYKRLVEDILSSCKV

[15] = biological target: Maternal embryonic leucine zipper kinase (Homo sapiens) (UniProt Q14680); conditions: at 1 µM
[16] = biological target: MAP kinase-interacting serine/threonine-protein kinase 1 (Homo sapiens) (UniProt Q9BUB5); conditions: at 0.1 µM
MAP kinase-interacting serine/threonine-protein kinase 1 (Homo sapiens), sequence (Q9BUB5 whole entry, looked up): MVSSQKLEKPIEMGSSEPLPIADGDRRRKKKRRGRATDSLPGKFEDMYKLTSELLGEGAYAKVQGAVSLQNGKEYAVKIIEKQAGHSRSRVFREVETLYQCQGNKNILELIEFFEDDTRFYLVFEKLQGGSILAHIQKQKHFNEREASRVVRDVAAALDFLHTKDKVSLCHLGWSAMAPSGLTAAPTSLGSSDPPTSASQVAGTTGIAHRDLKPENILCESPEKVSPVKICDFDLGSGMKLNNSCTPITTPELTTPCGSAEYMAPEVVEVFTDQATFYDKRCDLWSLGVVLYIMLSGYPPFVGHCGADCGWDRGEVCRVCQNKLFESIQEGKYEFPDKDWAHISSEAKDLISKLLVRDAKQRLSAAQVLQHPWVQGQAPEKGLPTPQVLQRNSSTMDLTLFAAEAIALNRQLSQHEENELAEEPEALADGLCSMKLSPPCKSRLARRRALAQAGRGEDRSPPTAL

[17] = biological target: MAP kinase-interacting serine/threonine-protein kinase 1 (Homo sapiens) (UniProt Q9BUB5); conditions: at 1 µM
[18] = biological target: MAP kinase-interacting serine/threonine-protein kinase 2 (Homo sapiens) (UniProt Q9HBH9); conditions: at 0.1 µM
MAP kinase-interacting serine/threonine-protein kinase 2 (Homo sapiens), sequence (Q9HBH9 whole entry, looked up): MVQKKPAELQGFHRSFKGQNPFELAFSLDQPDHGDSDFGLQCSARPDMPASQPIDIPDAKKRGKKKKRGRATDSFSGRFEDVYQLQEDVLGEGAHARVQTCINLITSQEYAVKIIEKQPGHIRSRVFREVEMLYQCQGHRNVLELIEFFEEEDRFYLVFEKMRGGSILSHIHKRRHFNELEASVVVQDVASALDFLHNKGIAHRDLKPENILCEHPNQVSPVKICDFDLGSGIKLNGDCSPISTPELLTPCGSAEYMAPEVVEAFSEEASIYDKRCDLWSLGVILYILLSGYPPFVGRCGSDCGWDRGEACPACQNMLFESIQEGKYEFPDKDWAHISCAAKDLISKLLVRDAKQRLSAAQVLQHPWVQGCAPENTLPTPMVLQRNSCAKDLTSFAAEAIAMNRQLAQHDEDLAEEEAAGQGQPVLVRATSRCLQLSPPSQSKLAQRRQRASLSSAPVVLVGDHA

[19] = biological target: MAP kinase-interacting serine/threonine-protein kinase 2 (Homo sapiens) (UniProt Q9HBH9); conditions: at 1 µM
[20] = biological target: Serine/threonine-protein kinase MARK2 (Homo sapiens) (UniProt Q7KZI7); conditions: at 0.1 µM;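 further: mean percent inhibition of PAR-1Balpha kinase activity, reported from the GSK PKIS screen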
Serine/threonine-protein kinase MARK2 (Homo sapiens), sequence (Q7KZI7 whole entry): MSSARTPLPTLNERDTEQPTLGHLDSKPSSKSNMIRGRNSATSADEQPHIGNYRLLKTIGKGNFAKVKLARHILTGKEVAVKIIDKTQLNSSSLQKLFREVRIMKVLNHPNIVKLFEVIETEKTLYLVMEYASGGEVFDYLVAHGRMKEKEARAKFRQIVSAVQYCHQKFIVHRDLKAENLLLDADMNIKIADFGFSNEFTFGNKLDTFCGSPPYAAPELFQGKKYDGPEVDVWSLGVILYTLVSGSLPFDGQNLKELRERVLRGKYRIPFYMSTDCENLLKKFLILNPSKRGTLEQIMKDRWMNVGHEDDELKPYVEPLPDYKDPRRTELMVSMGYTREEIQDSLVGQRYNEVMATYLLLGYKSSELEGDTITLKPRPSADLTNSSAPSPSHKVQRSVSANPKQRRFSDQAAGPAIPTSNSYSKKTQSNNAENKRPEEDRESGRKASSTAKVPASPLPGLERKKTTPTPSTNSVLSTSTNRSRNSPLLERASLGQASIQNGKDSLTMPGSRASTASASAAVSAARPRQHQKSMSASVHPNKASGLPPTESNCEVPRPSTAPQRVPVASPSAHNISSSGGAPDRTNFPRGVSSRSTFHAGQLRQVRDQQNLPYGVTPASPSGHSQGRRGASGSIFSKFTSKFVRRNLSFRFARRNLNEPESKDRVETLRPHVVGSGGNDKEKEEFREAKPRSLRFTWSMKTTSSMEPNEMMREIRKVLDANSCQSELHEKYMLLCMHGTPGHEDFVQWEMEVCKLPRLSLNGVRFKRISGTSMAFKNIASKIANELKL

SMILES	inhibition [1]	inhibition [2]	inhibition [3]	inhibition [4]	inhibition [5]	inhibition [6]	inhibition [7]	inhibition [8]	inhibition [9]	inhibition [10]	inhibition [11]	inhibition [12]	inhibition [13]	inhibition [14]	inhibition [15]	inhibition [16]	inhibition [17]	inhibition [18]	inhibition [19]	inhibition [20]
O=C(O[C@H]1CN[C@H](C#Cc2cc3ncnc(Nc4ccc5c(cnn5Cc5ccccc5)c4)c3s2)C1)N1CCOCC1	-1.55%	-2.27%	-1.86%	-0.79%	-0.97%	0%	-0.37%	0.33%	3.97%	-1.73%	2.28%	0.43%	2.44%	-2.54%	-1.35%	1.01%	9.35%	0.04%	11.5%	-1.65%
Nc1nccc(-c2c(-c3ccc(F)cc3)ncn2C2CCNCC2)n1	-3.07% and -0.77%	1.18% and 0.52%	-2.79% and 3.76%	-1.56% and -0.23%	-1.96% and -0.84%	27.6% and 29.5%	34.1% and 34.6%	-0.83% and 1.71%	-0.5% and 1.51%	-0.05% and -0.2%	0.65% and -2.22%	-0.05% and 0.87%	0.67% and 0.98%	-3.33% and -1.76%	4.7% and 0.94%	-0.09% and 1.2%	12.4% and 3.16%	0.4% and 0.49%	4.75% and 1.44%	0.15% and 0.08%
COc1cccc(Nc2nccc(-c3cnn4ncccc34)n2)c1	0.16%	-2.05%	2.73%	1.39%	-0.06%	2.8%	2.89%	4.15%	27.7%	4.03%	29.6%	0.65%	17.3%	5.16%	52.3%	2.14%	11.3%	3.27%	22.7%	1.23%
CCCNc1cccc(-n2ncc3c(N/N=C/c4ccncc4)ncnc32)c1	-8.41%	6.83%	2.98%	-2.72%	-2.37%	-5.26%	-4.82%	2.01%	10.3%	3.4%	9.23%	0.58%	9.44%	-0.14%	3.93%	31.2%	69.1%	37.6%	72.2%	0.04%
c1ccc(-c2n[nH]cc2-c2ccnc(-c3ccc(OCCn4ccnc4)cc3)c2)nc1	-8.69%	6.53%	-6.73%	-2.58%	-2.83%	-3.24%	4.97%	1.59%	3.61%	-0.18%	6.87%	1.49%	3.83%	2.12%	27.2%	0.75%	5.94%	0.5%	7.2%	-0.46%
NS(=O)(=O)c1ccc(N/N=C2\C(=O)Nc3cccc(CCc4ccncc4)c32)cc1	-1.65%	-0.47%	-0.08%	-0.02%	-0.84%	0.82%	0.37%	2.29%	5.9%	1.2%	3.11%	2.47%	4.28%	4.76%	34.7%	1.05%	0.27%	0.14%	1.83%	0.98%
NC(=O)c1ccc2c(-c3ccnc(NCCCO)n3)c(-c3ccc(F)cc3)nn2c1	15.1%	1.81%	1.24%	5.03%	5.02%	39.7%	43.4%	4.33%	4.69%	4.33%	21.9%	1.93%	2.67%	6.11%	6.85%	4.56%	13.4%	3.16%	7.35%	1.93%
CN1CCC(n2cnc(-c3ccc(F)cc3)c2-c2ccnc(NCCO)n2)CC1	5.18%	1.63%	0.48%	2.06%	2.43%	27.6%	37.2%	3.31%	7.7%	4.03%	6.04%	0.86%	2.05%	2.15%	5.49%	4.71%	15.9%	2.63%	8.42%	-0.26%
COC(=O)Nc1nc2ccc(Oc3ccc(NC(=O)Nc4cc(C(F)(F)F)ccc4F)cc3)cc2s1	-1.22%	-1.5%	-7.94%	0.26%	-0.42%	7.74%	20.3%	0.76%	0.29%	0.41%	-0.18%	-0.51%	0.37%	1.63%	3.51%	4.79%	15.7%	2.41%	7.88%	-8.34%
